Screens as filed in PubChem.
This is a sample that favours compounds with a hit; in the whole collection about 1.8% have one here.
HDAC3 inh: HDAC3 deacetylase inhibitors, primary screen, biochemical, fluorescence, cell-free homogeneous; AID 2718, 2010; hit rate 0.15% among 320,000; inhibition, % at 8.3 µM; Histone deacetylase 3 (Homo sapiens), O15379; recombinant HDAC3, fluorogenic peptide/trypsin coupled; in the data active = inhibition above about 26%, passing the limit was not always enough
GRK2 aptamer HTS: compounds blocking aptamer binding on GRK2 – biochemical, human GRK2, bead flow cytometry, HTS, primary screen; Beta-adrenergic receptor kinase 1 (Homo sapiens), P25098; FAM-aptamer displacement from GRK2; inhibition of aptamer binding, % at 10 µM; hit rate 0.59% among 330,000;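 active = inhibition of aptamer binding above 40%, roughly 3 SD of noise, on plates passing a quality check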;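 also: median bead fluorescence of bound FAM aptamer so fluorescent compounds give negative values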
Target sequence (P25098 whole entry, looked up): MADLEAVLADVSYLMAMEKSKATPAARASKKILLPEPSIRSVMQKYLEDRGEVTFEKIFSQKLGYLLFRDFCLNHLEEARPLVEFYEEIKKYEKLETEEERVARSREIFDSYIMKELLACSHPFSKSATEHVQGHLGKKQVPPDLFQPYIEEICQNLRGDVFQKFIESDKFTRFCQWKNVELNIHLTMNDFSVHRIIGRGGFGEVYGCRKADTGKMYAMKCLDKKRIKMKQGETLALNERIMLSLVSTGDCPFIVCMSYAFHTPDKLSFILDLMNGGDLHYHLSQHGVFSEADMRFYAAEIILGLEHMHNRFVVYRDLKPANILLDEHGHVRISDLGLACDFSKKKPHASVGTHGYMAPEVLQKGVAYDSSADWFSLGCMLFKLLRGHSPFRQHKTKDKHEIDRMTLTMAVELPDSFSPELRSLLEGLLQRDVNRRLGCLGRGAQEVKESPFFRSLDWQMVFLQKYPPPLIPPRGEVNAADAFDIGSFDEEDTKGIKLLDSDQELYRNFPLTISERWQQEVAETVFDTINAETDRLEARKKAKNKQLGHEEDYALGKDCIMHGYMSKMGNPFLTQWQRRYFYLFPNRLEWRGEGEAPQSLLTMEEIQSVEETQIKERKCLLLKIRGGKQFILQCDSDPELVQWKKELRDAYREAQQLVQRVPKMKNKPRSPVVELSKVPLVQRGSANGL
Pemphigus Ab inh: inhibitors of pemphigus antibody binding to DSG3, primary screen, biochemical, bead-based, flow cytometry, scFv-GFP; DSG3-coupled beads, scFv-anti-DSG3-GFP binding; stronger effect = lower value; binding (percent of control), % at 10 µM; hit rate 0.48% among 310,000; AID 588358, 2011;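 active = binding more than 3 SD below its plate's average and above zero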
VLA-4 inh: inhibition in human VLA-4 binding assay, primary screen, VLA-4 allosteric modulator project, MLPCN library, flow cytometry, VLA-4 expressing cells. AID 2557, 2010. hit rate 0.2% among 330,000. inhibition, % (about 7 µM as worked out from the volumes in the protocol). ligand binding flow cytometry
PKD1 inh: inhibitors of human PKD1 kinase, biochemical, fluorescence polarization. Serine/threonine-protein kinase D1 (Homo sapiens), Q15139. inhibition, % (concentration not given with the values). PKD1 kinase fluorescence polarization assay. hit rate 0.056% among 200,000
LANA-H2B inh: blockers of LANA interaction with H2A/H2B – biochemical, FP readout, HTS, primary screen; hit rate 0.6% among 320,000; cell-free LANA-H2A/H2B peptide, fluorescence polarization; inhibition, % (test concentration not listed); in the data active = inhibition mostly above about 10%, no sharp cut-off; inactive = mostly below about 6.7%
GRK2 inh confirm: GRK2 aptamer-displacing inhibitors, retest, confirmation, biochemical, cherry pick 1, bead flow cytometry; bead-bound GRK2, FAM-aptamer displacement; hit rate 4% among 2,000; shares compounds with GRK2 aptamer HTS; aptamer displacement, % at 10 µM; AID 504451, 2011;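 active = aptamer displacement above 40%, near three times the noise of non-fluorescent compounds, on plates passing quality checks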;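 also: negative values mostly reflect intrinsic compound fluorescence rather than true enhancement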
Aptamer quench: counter-screen for GRK2 aptamer inhibitors: fluorescent aptamer quenchers; fluorescence change (kMESF span), kMESF (concentration not given with the values); 110 tested, under 10 active; shares compounds with GRK2 aptamer HTS; Fluorescent RNA aptamer beads, quenching, flow cytometry; stronger effect = higher value; AID 504521;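 active = compounds whose bead fluorescence drops by more than 37 kMESF across the dose range, marking them as dye quenchers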
FAM quench CP1: quenches fluorescent RNA aptamer, GRK2 hit artifact; 2,000 tested, under 10 active; fluorescence response (% of DMSO), % at 10 µM; shares compounds with GRK2 aptamer HTS; AID 504580; Carboxyfluorescein RNA aptamer on beads, flow cytometry quenching; stronger effect = lower value;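 active = compounds that quench the bead-bound fluorescent RNA probe, cutting fluorescence to under half of the solvent control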;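 also: counterscreen run without GRK2 so only probe quenching by compound is measured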
GRK2 confirm 2: GRK2 aptamer-displacing inhibitors, hit retest, confirmation, biochemical, cherry pick 2, bead flow cytometry. shares compounds with GRK2 aptamer HTS. bead-bound GRK2, FAM-aptamer displacement. inhibition of aptamer binding, % at 10 µM. 360 tested, under 10 active. AID 504782, 2011;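 active = inhibition of aptamer binding above 40%, about triple the noise seen with nonglowing compounds, on plates passing quality control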;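 also: negative values mostly come from compounds that fluoresce themselves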
FAM quench SP: counter-screen for GRK2 binding hits: quenchers of fluorescent RNA aptamer | fluorescence response vs DMSO, % at 10 µM | 360 tested, under 10 active | shares compounds with GRK2 aptamer HTS | AID 588494 | carboxyfluorescein RNA aptamer beads, flow cytometry quenching; stronger effect = lower value;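 active = response vs DMSO under 50%, meaning signal dropped by over half, treated as fluorescence quencher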;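 also: labelled aptamer on streptavidin beads without GRK2 as a quench counter-screen; 100% = bead fluorescence of DMSO wells and lower means quenching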
Numbers without * were called inactive; / = no result given. Rule as the data show it, unless noted: active = inhibition above about 50%; inactive = the rest.

SMILES	HDAC3 inh	GRK2 aptamer HTS	Pemphigus Ab inh	VLA-4 inh	PKD1 inh	LANA-H2B inh	GRK2 inh confirm	FAM quench CP1	others
COc1ccc(C(=O)OCC(=O)NCC2CCCCC2)cc1F	/	/	101.5	/	/	/	/	/
Cc1cc(Cl)cc(C)c1OCCn1ccnc1	1.7	42.0*	98.6	-6.7	/	6.0	/	/	GRK2 confirm 2=-23.5;FAM quench SP=100.0
CC(=O)C1CCC2C3CCC4CC(=O)CCC4(C)C3C(C)(O)CC12C (stereo unspecified)	/	/	100.3	/	/	/	/	/
Cc1cccc(NC(=O)CSc2cccc3cccnc23)c1	3.0	1.0	109.5	15.7	/	5.5	/	/
COc1ccc2nc(SCC(=O)Nc3ccc4c(c3)OCCO4)[nH]c2c1	-1.1	75.0*	105.8	16.9	-11.0	4.5	98.6*	127.2	Aptamer quench=-29.3
N#Cc1ccc(OCC(=O)OCC(=O)c2ccc[nH]2)cc1	/	/	100.9	/	/	/	/	/
COc1cc2oc3cc(C#Cc4ccc(N)cc4)ccc3c(=O)c2cc1OC	-4.5	70.0*	99.3	-66.6	/	-2.3	3.1	97.9
CCn1c(SCC(=O)OC)nc2sc3c(c2c1=O)CCC3	2.8	9.0	81.1	-12.3	7.1	1.6	/	/	GRK2 confirm 2=14.3;FAM quench SP=100.0
O=C1CCCC(O)=C1N=Nc1cccc(C(=O)O)c1	7.6	83.0*	106.4	2.3	-3.4	3.5	3.8	97.7
COC(=O)[C@]1(Cc2ccccc2)N[C@H](CN(C)C(=O)NC(C)C)[C@@H]2C(=O)N(Cc3ccccc3)C(=O)[C@@H]21	-2.9	2.0	110.4	-6.6	/	-228.2	/	/
O=C(NN1C(=O)NC2(CCCCC2)C1=O)c1cccs1	-0.7	0.0	99.0	-7.3	/	0.7	/	/
OCCNNC(=S)NC1CC2C=CC1C2 (stereo unspecified)	2.0	2.0	111.2	-2.5	/	3.0	/	/
Cc1ccccc1-n1c(SCC(=O)N2CCC(C(=O)O)CC2)nnc1-c1ccncc1	-12.5	3.0	107.1	7.8	-4.5	1.8	/	/
CC(=Nc1ccccc1)C1=C(O)C(CC(C)C)NC1=O (stereo unspecified)	/	/	93.2	/	/	/	/	/
C=CCN1C2CCCC1CC(NC(=S)Nc1ccc(Cl)cc1)C2 (stereo unspecified)	10.6	5.0	104.4	10.7	-4.1	-6.9	/	/
CCCN(C(=O)CSc1nnc(-c2ccncc2)n1CCC)c1c(N)n(Cc2ccccc2)c(=O)[nH]c1=O	/	/	106.2	/	/	/	/	/
C=CCOc1cccc(NC(=O)c2ccccc2SC)c1	6.6	92.0*	101.6	5.8	-5.2	1.6	0.7	90.4
COc1cc(C(=O)Nc2c(C(=O)O)[nH]c3ccc(C)cc23)cc(OC)c1OC	-4.9	88.0*	104.2	-2.3	/	4.3	2.9	98.1
